According to PubChem BioAssay (NCATS):
Records with an inconclusive call do not appear. Active and inactive are the calls of the source. Calls come from the whole dose curve; as a rule, active = well fitted inhibition curve with a large enough effect; inconclusive = small, poorly fitted or top-dose-only effect; inactive = flat fitted curve, though single readings scatter. Where a SMILES comes first, the peptide text is derived from it. [ ]: non-standard residue; d: D form. ξ: configuration not given here. ξPhe(βξ-Me) = CC(c1ccccc1)C(N)C(=O)O; GABA = NCCCC(=O)O

test system: HACAT; assay: qHTS assay to identify novel small-molecules to repurpose for Merkel cell carcinoma treatment (AID 1296009); details: MCC and control cell lines, CellTiter-Glo viability, 72 h; at 44.8 µM (top of the series) unless noted; note: nearly all actives have a fitted effect of over 60% in size
Outline: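 Viability readout: ATP luminescence (CellTiter-Glo) after 72 hr drug exposure at 37 degree celsius. Dose-response format was 8 points for NPC and 11 points for MIPE; data normalized to in-plate controls.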

Q: Which outcome does the source give for `O=C(OCc1cccc(O)c1O[C@@H]1O[C@H](CO)[C@@H](O)[C@H](O)[C@H]1O)C1(O)C(=O)C2C=CC1C1C=CC(=O)C(O)(C(=O)OCc3cccc(O)c3O[C@@H]3O[C@H](CO)[C@@H](O)[C@H](O)[C@H]3O)C21` (stereo not given in full) here?
A: Its outcome is “inactive [at 9.27 µM]”.

Q: With `C/C=C(\C)C(=O)O[C@H]1[C@H](O)[C@]2(COC(C)=O)[C@H](O)C[C@]3(C)C(=CCC4[C@@]5(C)CC[C@H](O[C@@H]6O[C@H](C(=O)O)[C@@H](O[C@@H]7O[C@H](CO)[C@@H](O)[C@H](O)[C@H]7O)[C@H](O)[C@H]6O[C@@H]6O[C@H](CO)[C@@H](O)[C@H](O)[C@H]6O)[C@](C)(CO)C5CC[C@]43C)[C@@H]2CC1(C)C` (stereo not given in full) as the compound, how does the outcome read?
A: The outcome was “inactive [at 9.27 µM]”.

Q: For `CC(=O)O[C@@H]1C[C@@]23C[C@@]24CC[C@H](OC2OC[C@@H](O)[C@H](O)[C@H]2O)C(C)(C)[C@@H]4CC[C@H]3[C@]2(C)CC3OC4(C[C@@H](C)C3[C@@]12C)OCC1(C)OC14` (stereo not given in full), which outcome is on record?
A: Its outcome is “inactive [at 17.4 µM]”.

Q: With `COc1ccc2c(c1O)OC[C@H]1c3ccc(O)cc3O[C@@H]21` as the compound, how does the outcome read?
A: The outcome was “inactive”.

Q: How did the outcome turn out when `CC1=CC(=O)C2C(C)(C)CCCC2(C)C12CCC1(COC(=O)C1)O2` (stereo not given) was run?
A: The outcome was “inactive”.

Q: How did the outcome turn out when `C[C@]1(O)CC[C@@H]2C(C(=O)O)=CO[C@@H](O[C@@H]3O[C@H](COC(=O)c4ccc(O)cc4)[C@@H](O)[C@H](O)[C@H]3O)[C@@H]21` was run?
A: Its outcome is “inactive [at 17.4 µM]”.

Q: For `O=C(c1ccccn1)c1cnn2c(-c3ccncc3)ccnc12`, which outcome is on record?
A: Its outcome is “inactive”.

Q: `C=CC1(C)C=C2C(O)CC3C(C)(C(=O)O)CCCC3(C)C2CC1` (stereo not given) was tested. Which outcome did it give?
A: The outcome was “inactive”.

Q: For `COC(=O)C1=CO[C@@H](O[C@@H]2O[C@H](COC(=O)/C=C/c3cc(OC)c(O)c(OC)c3)[C@@H](O)[C@H](O)[C@H]2O)[C@@H]2C(CO)=CC[C@H]12`, which outcome is on record?
A: The outcome was “inactive [at 17.4 µM]”.

Q: How did the outcome turn out when `CC12CCC3C(C)(C)C(O)CCC3(C)C1Cc1c(oc(C(=O)O)cc1=O)O2` (stereo not given) was run?
A: Its outcome is “inactive”.

Q: How did the outcome turn out when `C=C(C)C(C)C1OC23CC4(CO2)C(CCC2C5(C)CCC(OC6OCC(O)C(OC7OC(CO)C(O)C(OC8OCC(O)C(O)C8O)C7O)C6OC6OC(CO)C(O)C6O)C(C)(C)C5CCC24C)C3C(C)(O)C1OC(C)=O` (stereo not given) was run?
A: The outcome was “inactive [at 9.27 µM]”.

Q: Which outcome does the source give for `CC(=O)Oc1cc2c(s1)CCN([C@H](C(=O)C1CC1)c1ccccc1F)C2` here?
A: Its outcome is “inactive”.

Q: `Cc1ncc([N+](=O)[O-])n1CC(O)CN1CCOCC1` (stereo not given) was tested. Which outcome did it give?
A: The outcome was “inactive”.

Q: How did the outcome turn out when `O=C(c1ccc(NS(=O)(=O)c2cccc3cccnc23)cc1)N1CCN(CC2CC2)CC1` was run?
A: The outcome was “inactive”.

Q: Which outcome does the source give for `C/C(=C\CCC(C)(O)c1ccc(C)cc1)C(=O)O` (stereo not given) here?
A: Its outcome is “inactive”.

Q: Which outcome does the source give for `COc1cc(C2Oc3c(OC)cc(/C=C/C(=O)OC[C@H]4O[C@@H](OC(C)(C)C(=O)O)[C@H](O)[C@@H](O)[C@@H]4O)cc3C2CO)ccc1O` (stereo not given in full) here?
A: The outcome was “inactive [at 17.4 µM]”.

Q: How did the outcome turn out when `CC(C)CC1NC(=O)C(C(C)c2ccccc2)NC(=O)C(C(C)C)NC(=O)C(C)NC(=O)CCCNC(=O)C(Cc2c[nH]c3ccccc23)NC(=O)C(C)NC1=O` (stereo not drawn) (cyclo([GABA]AV[ξPhe(βξ-Me)]LAW); configuration not given here) was run?
A: The outcome was “inactive [at 17.4 µM]”.

Q: How did the outcome turn out when `C=CC1C(O[C@@H]2O[C@H](CO)[C@@H](O)[C@H](O)[C@H]2O)OC=C(C(=O)OC)C1CC(=O)O` (stereo not given in full) was run?
A: The outcome was “inactive [at 17.4 µM]”.

Q: For `CC1CCC2(NC1)OC1C(=O)C3C4CCC5CC(O[C@@H]6O[C@H](CO)[C@@H](O)[C@H](O)[C@H]6O[C@@H]6O[C@@H](C)[C@H](O)[C@@H](O)[C@H]6O)CCC5(C)C4CCC3(C)C1C2C` (stereo not given in full), which outcome is on record?
A: Its outcome is “inactive [at 17.4 µM]”.

Q: `C=C(C(=O)O)C1CCC(C)C2CCC(=O)OC2(C)C1` (stereo not given) was tested. Which outcome did it give?
A: The outcome was “inactive”.

Q: How did the outcome turn out when `CC1(C)C(=O)N2c3ccccc3[C@]3(CC(n4cnc5ccccc5c4=O)C(=O)O3)[C@H]2N1O` (stereo not given in full) was run?
A: The outcome was “inactive [at 17.4 µM]”.

Q: How did the outcome turn out when `CC(C)c1nc(N(C)S(C)(=O)=O)nc(-c2ccc(F)cc2)c1/C=C/[C@@H](O)C[C@@H](O)CC(=O)O` was run?
A: Its outcome is “inactive”.

Q: For `O=C(O)Cc1nn(Cc2nc3cc(C(F)(F)F)ccc3s2)c(=O)c2nccnc12`, which outcome is on record?
A: Its outcome is “inactive”.

Q: `O=C(O)CCc1cc2ccoc2cc1O[C@@H]1O[C@H](CO[C@@H]2OC[C@](O)(CO)[C@H]2O)[C@@H](O)[C@H](O)[C@H]1O` was tested. Which outcome did it give?
A: The outcome was “inactive [at 17.4 µM]”.

Q: For `COc1ccc(/C=C/C(=O)O[C@@H]2[C@@H](OC(C)=O)[C@@H](OC(C)=O)[C@H](O[C@H]3[C@@H]4C=CO[C@@H](O[C@@H]5O[C@H](CO)[C@@H](O)[C@H](O)[C@H]5O)[C@@H]4[C@@]4(CO)O[C@@H]34)O[C@H]2C)cc1O`, which outcome is on record?
A: The outcome was “inactive [at 17.4 µM]”.
